# PubChem BioAssay (NCI)
# The panel holds about 79,000 compounds, 15% with a hit somewhere; the sample as a whole holds those more often. A number with no mark means an inactive call. Activity calls are given as the source filed them. No stated cut-off is given here; in the data, active means growth inhibition above about 70%; inactive means the rest. Where a SMILES comes first, the peptide text is derived from it. Bridges are numbered along the chain shown (N, C = ends). [ ]: non-standard residue; d: D form. The star is where a group is joined. ξ: configuration not given here. PhAc = O=C(Cc1ccccc1)*; ξP = O=C(O)C1CCCN1
# Key:
# [1] = NCI Yeast Anticancer Drug Screen. Data for the rad50 strain (AID 155);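 further: 0% = growth of vehicle-only cultures of the same strain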; conditions: S. cerevisiae rad50 strain growth inhibition; at 50.0 µM; active compounds read high
# Outline: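 A DNA repair-deficient yeast mutant serves as the test organism; compound-induced growth inhibition is calculated against vehicle-treated cells.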
# [2] = NCI Yeast Anticancer Drug Screen. Data for the mec2-1 strain (AID 157); conditions: S. cerevisiae mec2-1 strain, at 50.0 µM, active compounds read high
# Outline: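 Growth inhibition is read against vehicle-treated controls after compound exposure of the mec2-1 yeast strain, which is defective in DNA damage repair or cell cycle control.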
# [3] = NCI Yeast Anticancer Drug Screen. Data for the sgs1 mgt1 strain (AID 161);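 further: 0% = growth of cultures given vehicle only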; conditions: S. cerevisiae sgs1 mgt1 strain, at 50.0 µM, active compounds read high
# Outline: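 Growth of a repair-deficient yeast mutant was monitored after compound treatment and expressed as inhibition relative to vehicle-treated cultures.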
# [4] = NCI Yeast Anticancer Drug Screen. Data for the cln2 rad14 strain (AID 165);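 further: 0% = growth equal to vehicle treated cultures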; conditions: S. cerevisiae cln2 rad14 strain, at 50.0 µM, active compounds read high
# Outline: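 Growth inhibition, relative to vehicle-treated controls, is the read-out. The test organism is a yeast strain with defined genetic alterations, cln2 rad14.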
# [5] = NCI Yeast Anticancer Drug Screen. Data for the bub3 strain (AID 167); conditions: S. cerevisiae bub3 mutant strain, at 50.0 µM, active compounds read high
# Outline: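 Inhibition values come from growth of compound-treated mutant yeast normalised to vehicle-treated controls.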
# [6] = NCI Yeast Anticancer Drug Screen. Data for the mlh1 rad18 strain (AID 175); conditions: S. cerevisiae mlh1 rad18 strain growth inhibition; at 50.0 µM; active compounds read high
# Outline: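 Cells of a genetically altered yeast strain, deficient in DNA damage repair, were treated with compound. Their growth was then compared with that of vehicle-treated cultures to give inhibition.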
SMILES,growth inhibition [1],growth inhibition [2],growth inhibition [3],growth inhibition [4],growth inhibition [5],growth inhibition [6]
Clc1ccc2nsnc2c1Cl,-0.1%,-1.25%,-3.75%,-19.4%,7.8%,8.1%
N#Cc1c(Br)n(C2OC(CO)C(O)C2O)c2ncncc12 (stereo unspecified),1.5%,7.5%,1.55%,-0.05%,4.7%,2.7%
Cc1cc(Cl)ccc1NC(=O)C1C(=O)N(c2ccc(Cl)cc2C)C(=O)/C1=N\NC(N)=S (stereo unspecified),-16.6%,-6.6%,-22.5%,-0.25%,-2.5%,-27.1%
COC(=O)C1(Cc2ccc3c(c2)CCC3)Cc2ccccc2C1,-9.5%,-25.5%,-6.1%,5.2%,29.9%,-9.2%
CCCC(=O)N(C)c1ccccc1,7.5%,-11.1%,-1.85%,-29.4%,6.35%,-8.35%
CC(=O)[C@H]1C[C@@H](CC(=O)O)C1(C)C,-0.55%,-11.8%,-10.6%,-6%,-3.25%,-3.15%
COc1ccc(C2OC(=O)C(=O)C2=O)cc1OC (stereo unspecified),-25.9%,-25.4%,-8.45%,-17.4%,8.7%,-8.65%
O=C(O)C1CSCN1 (stereo unspecified),-3.85%,-22.9%,-3.2%,1.1%,1%,18.3%
FC(F)(F)c1ccccc1N=Cc1cccs1,-12.1%,-9.55%,23.1%,3.05%,13.4%,20.3%
C/C=C/C(=O)OCCCCCCCCCCCCCCCCCC,13.7%,-23.8%,11.7%,8%,15.5%,21%
COc1cc([C@@H]2c3cc4c(cc3[C@H](OC3OC5COC(C(C)C)OC5C(O)C3O)C3COC(=O)[C@@H]32)OCO4)cc(OC)c1OC (stereo partly specified),11.6%,46.7%,31%,3.2%,9.25%,-41.8%
O=C(OCC(O)C(O)C(O)COC(=O)c1ccccc1)c1ccccc1 (stereo unspecified),-11.6%,-5.05%,-25.4%,-23.6%,-22.8%,-13.1%
BrC1(Br)C2CC/C=C/CCCCC21 (stereo unspecified),-10.1%,13.9%,20.9%,-1.85%,-3.05%,-27.1%
O=[S@@]1Nc2cc(Cl)c(Cl)cc2S1,9.6%,-2%,-6.6%,3.45%,-0.05%,14.1%
O=C(Cc1ccccc1)N[C@@H]1COC(=O)C2CCCN2C(=O)[C@@H]2CCCN2C1=O (stereo partly specified) (PhAc-[dS]-Pro-[ξP]; ester 1-C),-11.6%,-1.7%,4.25%,27.4%,12.3%,0.65%
CCCCCCCCCCCCCCCCCC1=NCC(C)O1 (stereo unspecified),4.6%,-14%,-0.35%,19.6%,13.3%,-10.1%
O=C(CCC(=O)Nc1ccc(Cl)c(Cl)c1)Nc1ccc(Cl)c(Cl)c1,50.9%,46.5%,49%,39.1%,78.2% (active),63%
COc1ccc(COC=O)cc1,21.8%,-5.1%,-0.8%,1.55%,11.3%,24.4%
O=C(O)C#Cc1ccccc1[N+](=O)[O-],21.1%,25.1%,11.3%,-15.4%,14.9%,9.35%
C/C(CCn1[nH]c(=O)ccc1=O)=N\N=C(N)N,-13.2%,-13.1%,-0.65%,-4.85%,-1.4%,1.7%
Nc1ccc(N)c(C(=O)O)c1,-9.35%,15.1%,1.1%,-2.5%,-12.6%,-8.9%

SMILES,growth inhibition [1],growth inhibition [2],growth inhibition [3],growth inhibition [4],growth inhibition [5],growth inhibition [6]
CC(=O)COc1ccccc1,-2.7%,-10.5%,7.75%,6.45%,-6.85%,15.4%
CC(=O)N(C(C)=O)C1=C(c2ccccc2)C(=O)c2ccccc21,13.2%,22.2%,14%,-0.75%,-2.95%,40.1%
CC(=O)N/N=C1\NN(C(C)=O)C2(S1)C(=O)Nc1ccccc12 (stereo unspecified),7.7%,52%,68.8%,78.5% (active),51.8%,33.1%
Cc1c(C(CC(=O)c2ccccc2)C(=O)O)c2ccccc2n1C (stereo unspecified),2.05%,-25.3%,23.2%,-32.3%,52%,-11.4%
CCOC(=O)c1ccccc1C(=O)c1ccccc1O,-5.8%,-18%,-1.6%,-0.45%,-5.45%,18.4%
COc1ccc(N=C(C)c2c(O)n(-c3ccccc3)[nH]c2=O)cc1,98.8% (active),97.5% (active),99.2% (active),99.1% (active),98.8% (active),98.5% (active)
Clc1ccc(/C=C/c2ccc3ccccc3n2)cc1,-2.65%,-11.6%,-13%,-28.3%,-14%,12%
CC(C)c1cccc(C(C)C)c1NC1=CC(=O)C(=O)c2ccccc21,-7.25%,14.4%,-16.8%,-0.2%,4.85%,-7.85%
O=C(NC(=O)c1ccc(F)c(Cl)c1)NC1CC1,6.3%,-1.15%,12%,14.2%,9.25%,5.3%
O=C(/C=N/O)Nc1ccccc1,10.8%,7.25%,-0.15%,7.9%,7.25%,-9.35%
COC(=O)/C=C(\C(=O)OC)C1=C(N2CCCC2)CC(C)(C)CC1=O,-7.8%,-14.9%,-14.1%,-14.3%,-14.3%,-1.1%
CCCCn1nnnc1N,3.45%,6.4%,-8.2%,12%,17.8%,6.85%
Nc1nnc(-c2ccc(Nc3nc4ccccc4[nH]3)c([N+](=O)[O-])c2)s1,7%,1.4%,27.7%,15.3%,3.15%,14.1%
COc1ccc2c(c1)SC1=NNC(=O)CN12,-21.6%,-27.6%,-9.45%,-39.1%,-12.2%,-22.9%
C/C(=N\NC(=S)N1CCC(C2CCN(C(=S)N/N=C(\C)c3ccccn3)CC2)CC1)c1ccccn1,32.4%,15.5%,60.1%,45.2%,63.9%,-27.4%
Cc1ccc(S(=O)(=O)Nn2c(-c3ccccc3)c(C#N)c(-c3ccc([N+](=O)[O-])cc3)c(C#N)c2=O)cc1,-0.65%,16.2%,8.6%,11.6%,20.1%,37%
O=C1c2ccccc2-c2cc(Cl)c(Cl)cc21,13.4%,2.1%,13.7%,17.1%,-1.8%,-22.2%
CC(C)(C)c1cc(CN2CCOCC2)cc(C(C)(C)C)c1O,8%,5%,0.7%,0.15%,-3.15%,14.3%
CC(=O)OCC1OC(n2c(C)c(C(C)=O)c(-c3ccc(Cl)cc3)c(C#N)c2=S)C(OC(C)=O)C(OC(C)=O)C1OC(C)=O (stereo unspecified),-37.9%,-9.55%,-2.1%,12.2%,9.15%,-2.65%
Oc1ccc2ccc3[nH]cnc3c2c1,-22.5%,-25.4%,-9%,2.1%,-8.9%,0.15%
